From the OligoGym collection
Further: reference of the scale not given here.

These sequences were tested against HNRNPL (assay: pooled miR-30 sensor sort-seq; sequence = guide strand). Details: shRNA.
TTCTTGAACACATTCAAGCGTG was tested, and the sensor-assay potency score (higher = more potent) was -0.271. TACAGCGTAGCCATCAGCCATC gave a sensor-assay potency score (higher = more potent) of -1.38. Work on TAGAGTAGTTGACAAAAGCTGG yielded a sensor-assay potency score (higher = more potent) of -0.329. For TAAAAGTGAAGGTTAATCTTGG, the sensor-assay potency score (higher = more potent) was 0.553. TAGTGTAAAGAACATCCGTGGT showed a sensor-assay potency score (higher = more potent) of -0.214. For ATAGTGTAAAGAACATCCGTGG, the sensor-assay potency score (higher = more potent) was -0.231. For TTGAACTGAGTCAAATTCCACC, the sensor-assay potency score (higher = more potent) was -0.367. TTAAGGTTAAGTAAGCCTCTAC gave a sensor-assay potency score (higher = more potent) of 0.152.

Each sequence was assayed against HNRNPU in the same assay as above. Details: shRNA.
For TTTCATCAAACTTTTCTCCATA, the sensor-assay potency score (higher = more potent) was -0.817. Work on TTGAGTAACTACCACGGCCAGG yielded a sensor-assay potency score (higher = more potent) of -1.38. Work on AACTACAACAGCTTTTCGCTGG yielded a sensor-assay potency score (higher = more potent) of 0.276. With TTATCCATAATAGTATTTGTGC the sensor-assay potency score (higher = more potent) was -0.391. Work on TTGCTTATAGTCTTCATCTTTT yielded a sensor-assay potency score (higher = more potent) of -0.867. TTCTTCCTTATATTGCTCCAAG gave a sensor-assay potency score (higher = more potent) of -1.21. Work on TTCTTCTTCAACAGGTGGCTGA yielded a sensor-assay potency score (higher = more potent) of -0.158. In the case of TATTGCTTTTCTTTGAGCCAGT, the sensor-assay potency score (higher = more potent) is reported as -0.865. In the case of TTTGCTTCTTAAAACCTGCCAC, the sensor-assay potency score (higher = more potent) is reported as 0.467. Sequence TAAAATTTCGCTTCTTTCGGGC has a sensor-assay potency score (higher = more potent) of 0.159. Sequence TTCATCTCAAAACACACTTTGC has a sensor-assay potency score (higher = more potent) of -0.868.

The sequences below were run against HOOK2 in the same assay as above. Details: shRNA.
For TGGAACGTCTGTAACCAGGTGA, the sensor-assay potency score (higher = more potent) was 0.0642. With TTTTTCTCGCAACTGATGGCAC the sensor-assay potency score (higher = more potent) was -0.412. TCACTTAGGAAATAGTACCTGC gave a sensor-assay potency score (higher = more potent) of -0.233. Sequence TCAGCTTCCAGTTGGGACCTGG has a sensor-assay potency score (higher = more potent) of -0.00912. Work on TTAGGAAATAGTACCTGCGGGA yielded a sensor-assay potency score (higher = more potent) of -0.0973. Sequence ATGGTCTGCATGACCATGCGGG has a sensor-assay potency score (higher = more potent) of -1.25. TTTCTCAAAGTCCATCTCCAGG gave a sensor-assay potency score (higher = more potent) of -1.2. TCCTCTGCAACTCCAGATCTGC gave a sensor-assay potency score (higher = more potent) of -1.56. Sequence TTCCATGGTCTGCATGACCATG has a sensor-assay potency score (higher = more potent) of -1.55. For TTCTGACACAGGATGCGCCAGG, the sensor-assay potency score (higher = more potent) was -0.785. Sequence TACGTCTCTGGTGACAGGGAGT has a sensor-assay potency score (higher = more potent) of -0.714. TACTAGGCTCCGTAAGACCATC showed a sensor-assay potency score (higher = more potent) of -1.58.

What follows are sequences tested against HOXA6 in the same assay as above. Details: shRNA.
Sequence TGAGGTGTACGTCTTGTCCGGG has a sensor-assay potency score (higher = more potent) of -0.648. TTGGTAGAAACAAGGTGAGGTG was tested, and the sensor-assay potency score (higher = more potent) was -0.106. TTGTCCGGGAGACTCGACGCCC showed a sensor-assay potency score (higher = more potent) of -0.988. TTATCAGAATAGAAACACGAGG showed a sensor-assay potency score (higher = more potent) of -1.05. Work on TATCAGAATAGAAACACGAGGC yielded a sensor-assay potency score (higher = more potent) of -0.218. Work on TTGGCGATCTCGATGCGGCGGC yielded a sensor-assay potency score (higher = more potent) of -0.809. TTGTACTGCTGCTCGGGAGAAA gave a sensor-assay potency score (higher = more potent) of -0.818. TTGGACTGTTGGTAGAAACAAG gave a sensor-assay potency score (higher = more potent) of -1.21. For TGTTGGTAGAAACAAGGTGAGG, the sensor-assay potency score (higher = more potent) was -1.56.
